# ChEMBL document CHEMBL4888484, “Replenishing the malaria drug discovery pipeline: Screening and hit evaluation of the MMV Hit Generation Library 1 (HGL1) against asexual blood stage Plasmodium falciparum ,using a nano luciferase reporter read-out” (2022)
# Where “and” joins values, the source holds several entries; their conditions need not be identical. Equal entries are not always repeated. Among all 150,000 compounds or so, about 540 (0.36%) showed an effect of 50% or more. Only a selection was taken, and strong results are over-represented in it overall.
# Tested on: Plasmodium falciparum
# Experiment: Primary screen in NF54 nanoGlo assay, in single point, at 2uM, 72h; a lower Z score goes with more inhibition
# Assay type: functional, Erythrocyte
# Settings: timepoint 72 hour
Structure (SMILES),% Inhibition [%],Z score,% Inhibition (2 µM)
CCO[C@H]1CN(C(=O)Cc2nc(C)sc2C)C[C@@H]1O,0,0.05,–
CN(C)c1noc(CN2CCc3ccc(F)cc3C2)n1,51,-2.97,–
COc1ccc2c(c1)C(N1CCN(C(=O)CC(C)(C)C)CC1)=Nc1ccccc1O2,1,-0.13,–
CCc1nccc(-c2nccn2CCOc2ccccc2F)n1,-5,0.87,–
C[C@@H](C(=O)Nc1ccc(F)cc1)N1CCC(NS(=O)(=O)c2cccs2)CC1,32,-3.04,–
CN1C(=O)c2ccccc2O[C@H]2CN(Cc3ccccc3)C[C@H]21,-9,1.36,–
CCOC(=O)c1cc2n(n1)C[C@@](C)(C(=O)NCCC(C)C)N(c1ccc(C)c(C)c1)C2=O,-6,0.75,–
O=C1CCCN1c1ccc(NCc2cccc(O)c2)cc1F,-2,0.32,–
CCC(C(=O)Nc1ccc2c(c1)CN(CCc1ccc(OC)c(OC)c1)C(=O)C(C)O2)c1ccccc1 (configuration not stated),91,-17.08,–
Cc1cccc(N2CCO[C@@H](CF)C2)n1,5,-0.46,–
COCCN1C[C@@H](c2nc(C3CCOCC3)n[nH]2)CCC1=O,-5,0.81,–
Cc1cccc(CN(CC2CCN(C3Cc4ccccc4C3)CC2)C[C@H]2CCCO2)n1,-1,0.18,–
CNc1cc(C)nc(N2C[C@H](C)[C@@](O)(C3CC3)C2)n1,7,-1.4,–
CC(=O)NC1CCN(Cc2cc(C)nc3ccccc23)CC1,-6,0.83,–
COCCCCC(=O)N1CCC[C@H](N)[C@@H]1c1ccccc1OC,4,-0.43,–
Cc1ccc(C(=O)N2CCC3(CCc4nn(Cc5ccccc5)c(=O)n4CC3)CC2)s1,-7,0.82,–
CC[C@H]1CCCCCN1C(=O)NCCc1nnc(C)s1,-9,1.2,–
CC(C)c1noc(CN2CC[C@H](NC(=O)c3ccccn3)[C@@H](O)C2)n1,-2,0.42,–
C[C@H]1CCN(c2nc(-c3ccccn3)nc3c2CCC3)C1,90,-12.13,–
Cc1ccc(-n2cc(NC(=O)c3cc(C)no3)cn2)c(C)c1,-5,0.56,–
CC(C)(C)[C@H]1CCc2c(sc(NC(=O)c3cc(-c4ccccc4)nc4ccccc34)c2C#N)C1,13,-1.58,–
CC(=O)Nc1ccc2nc(N3CCC(C(=O)N4CCC(N5CCCCC5)CC4)CC3)cc(C)c2c1,10,-1.6,–
CC(C)C(=O)N(Cc1ccc(-c2ccc(Cl)cc2)o1)[C@H]1CCS(=O)(=O)C1,1,-0.15,–
COCC(=O)N[C@H]1CO[C@H]2[C@@H]1OC[C@@H]2Nc1nccc(-c2ccc(OC)cc2)n1,-5,0.87,–
c1ccc(C(c2ccccc2)N2CCN(c3nn4cnnc4c4ccccc34)CC2)cc1,81,-11.8,–
NC(=NCc1cccc2cccnc12)N1CCN(c2nccs2)CC1,57,-10.38,–
Cc1nn(C(C)(C)C)c2nc(C3CC3)cc(C(=O)N(C)Cc3cccc(C#N)c3)c12,-7,1.44,–

Structure (SMILES),% Inhibition [%],Z score,% Inhibition (2 µM)
COc1nc(NC[C@H]2CCCN2C(C)C)ncc1F,64,-12.06,–
O=C(NCCN1CCCC1)c1ccc(-c2c(-c3ccc(F)cc3)ncn2C2CCCC2)o1,5,-0.8,–
N#Cc1cccc(S(=O)(=O)N2CCCCCCC2)c1,4,-0.83,–
CC1CC(C(=O)Nc2[nH]c(=O)ncc2F)CC(C)(C)C1 (configuration not stated),92,-13.24,–
Cc1cc(C)n(Cc2c(C(=O)NCc3ccc(N(C)C)cc3)noc2C)n1,-13,1.35,–
Cc1c(NC[C@H](C)c2ccccc2)cnn1C,-3,0.4,–
Cc1nc(CNC(=O)c2nc3ccccc3[nH]c2=O)cs1,5,-0.75,–
O=C1c2ccccc2C(=O)N1Cc1cnc(N2CCCCC2)s1,45,0.07,–
Cc1ccc(S(=O)(=O)Nc2c(S(=O)(=O)c3ccc(C)cc3)c3nc4ccccc4nc3n2CCC(C)C)cc1,85,-10.94,–
Cc1nsc2ncc(C(=O)N3CCC(C)CC3)c(N3CCC(C(=O)Nc4cc(F)ccc4F)CC3)c12,60,-4.06,–
CON1CCC(C(=O)NC2c3ccccc3CCC2C)CC1 (configuration not stated),0,-0.03,–
Cc1nn(C(C)(C)C)c2nc(C3CC3)cc(C(=O)N3CCN(c4ccccc4)CC3)c12,7,-1.07,–
COc1ccc([N+]2=C3CCCCN3C[C@]2(O)c2ccc(Cl)cc2)cc1,–,–,3% and -11%
Cc1nc(NC(=O)CC2=CCCCC2)n(C)n1,5,-0.53,–
C[C@@]1(C(=O)NCc2ccccc2)Cn2nc(-c3ccccc3)cc2C(=O)N1c1ccc2c(c1)OCCO2,52,-8.25,–
CCN1CCN(C(=O)c2cnc(-c3ccc(F)cc3)nc2N(C)C)CC1,3,-0.5,–
COc1ccc(-c2nn3c(N4CCCCCC4)cc(C)nc3c2C)cc1OC,-8,1.59,–
Oc1cc(C(F)(F)F)c2cc3c(cc2n1)OCO3,30,-3.35,–
CCn1cc(NC(=O)c2cc(C3CC3)nc3onc(-c4cnn(CC)c4C)c23)c(C)n1,8,-1.2,–
CCN(C(=O)c1cc(N)ccc1Cl)C(C)C,6,-0.81,–
CN(C)[C@H]1CCN(CC(=O)NC2(c3cc(F)ccc3F)CC2)C1,8,-1.27,–
COc1ccc(NCC(=O)Nc2cc(C(F)(F)F)cc(NC(=O)CNc3ccc(OC)cc3)c2Cl)cc1,-10,1.34,–
O=C(NCc1ccc(F)cc1)C1[C@@H]2C=C[C@@]3(CN(Cc4ccccc4Cl)C(=O)[C@H]13)O2 (some centres not stated),-9,1.29,–
Cc1nn(-c2cnc(N)cn2)c(C)c1Cc1ccccc1,-7,0.91,–
CC[C@@H](c1nc(-c2ccc(-n3nc(C)cc3N)cc2)no1)n1cccn1,-2,0.32,–
Cc1ccccc1CN[C@H]1CCCOCC1,-4,0.53,–
Cn1c(-c2ccc(Br)cc2)c[n+](CC(=O)c2ccc(Br)cc2)c1N,41,0.35,–
